Pf Dd2 growth = inhibitors of Plasmodium falciparum Dd2 growth. hit rate 4.3% among 120,000. Potency, µM (top dose mostly 28.9 µM), inactives show at the top dose activity, negative = inhibition, hits mostly inhibitors. P. falciparum Dd2 growth, SYBR Green, 72 h. AID 1347417; active = well fitted inhibition curve with a large enough effect;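 also: plate controls were DMSO vehicle for no effect and reference drug for full effect; nearly all actives have a fitted effect of over 65% in size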
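Infected erythrocytes (Dd2, 0.3% parasitemia, 2.5% hematocrit final) are added to compound in RPMI-1640/Albumax II medium, grown 72 h at 37C in low oxygen, then lysed with saponin/Triton-X containing SYBR Green and read by fluorescence.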
* marks the source's active call; other numbers are inactive results; i = inactive; [ ] = remark or other dose. This is one part of a sample in which hits are shown more often than they occur. Potency is read from the fitted curve at half-maximal effect.

SMILES	Pf Dd2 growth
CC(C)NC(=O)NC1CC2(CCN(Cc3ccc(O)cc3)CC2)c2ccccc21 (centres undefined)	2.8µM*
COC[C@H]1CCCN1C[C@H]1CN2CC[C@H]1C[C@@H]2CN	18%[44.1 µM]
N#Cc1cccc(CN2CCc3nc(N4CCOCC4)[nH]c(=O)c3CC2)c1	i[5.79 µM]
CCn1cc(S(=O)(=O)c2cccc(C)c2)c(=O)c2cc(F)c(N3CCCC(C)C3)cc21 (centres undefined)	77%
CCOc1ccccc1CNCc1c(C(=O)O)n(Cc2ccccc2)c2cc(OC)ccc12	-17%
COc1ccccc1N1CCN(C(=O)CCS(=O)(=O)c2cc(Br)cc3c2N(C(=O)C2CC2)CC3)CC1	10µM*
CC(C)c1ccc(NS(=O)(=O)c2cc(Br)cc3c2N(C(=O)C2CC2)CC3)cc1	-14%
COc1ccccc1-c1[nH]nc2ncc(C(=O)N(C)c3ccccc3)nc12	-22%[44.1 µM]
CC(=O)NC1CC2(CCN(C(=O)CCCN(C)C)CC2)c2ccccc21 (centres undefined)	20%
CCOc1ccc(C2c3c(oc4ccc(C)cc4c3=O)C(=O)N2CCCN(C)C)cc1OC (centres undefined)	-18%
O=C(NC1CC1)c1nc(-c2cccc(C(F)(F)F)c2)c2ccccn12	-19%
Cc1ccc(C)c(CN2CCC(CNC(=O)c3occc3C)C2)c1 (centres undefined)	-7%
CCN(CC)c1cc(C)c2cc(NC(=O)/C=C/c3cc(OC)c(OC)c(OC)c3)ccc2n1	1.1µM*
Cc1cccc(Nc2ncc(NC(=O)c3cccc(F)c3)c(Nc3cccc(C)c3)n2)c1	2.2µM*
CN1C(=O)[C@@H]2C[C@@H](CN2C(=O)c2ccccc2)Oc2ccccc21	10%[44.1 µM]
COCCS(=O)(=O)c1ncc(CN2CC[C@@H]3CCCC[C@H]3C2)n1Cc1ccccc1	6.3µM*
COC1CCOC2(CCN(C(=O)c3ccoc3)CC2)C1 (centres undefined)	27%
O=C(Nc1ccc(Oc2ccccc2)cc1)N[C@H]1CO[C@H]2[C@@H]1OC[C@@H]2Nc1nccc(-c2cccc(F)c2)n1	-19%
O=C(NC1CCN(c2cc(-c3ccccc3)[nH]n2)CC1)c1ccc(F)cc1F	i
O=C(Cn1ccn2nc(-c3ccccc3)c(CO)c2c1=O)N1CCc2ccccc21	4%
Cc1nn(-c2ccccc2)c2nc(C3CC3)cc(C(=O)Nc3cccc(F)c3)c12	10µM*
COCCNC(=O)[C@H]1C[C@H](Oc2ccccc2)CN1C(=O)NCC(C)C	33%
Cc1ccc(C(=O)N2CCC(c3c[nH]c4ccccc34)(c3c[nH]c4ccccc34)CC2)cc1	2µM*
COc1ccc(-n2nc(C3CCCN(Cc4cccc5ccccc45)C3)[nH]c2=O)cc1 (centres undefined)	-18%
CC(C)(C)OC(=O)N1CCC(Cn2c(=O)[nH]c3cccnc32)CC1	-18%[44.1 µM]
SMILES	Pf Dd2 growth
O=C(NC1CCN(c2cc(-c3cccs3)[nH]n2)C1)c1cc2ccccc2[nH]1 (centres undefined)	14µM*
Cc1cc(=O)n(CC(=O)Nc2ccc3c(c2)OCCO3)c(-c2ccc(Cl)cc2)n1	i
CC1(C(=O)N2CCC(c3ccccc3)CC2)CCc2cnc(N3CCOCC3)nc21 (centres undefined)	i
CSc1cccc(NC(=O)N2C[C@H](c3nc(-c4ccccc4)no3)[C@@H](C)C2)c1	i
Cc1ccc(-c2cc3c(=O)n(CCNC(=O)Cc4cccc(F)c4)ccn3n2)c(C)c1	0%
O=C(O)c1ccccc1C(=O)N1Cc2[nH]cnc2C[C@H]1c1nc(-c2ccc(C(F)(F)F)cc2)no1	-22%
COc1cccc(CN2CCC3(CC2)COc2ccccc2C(=O)N3)c1	i
O=C(Cn1cccc1-c1nc(-c2ccc3c(c2)OCO3)no1)Nc1ccccc1	2.8µM*
O=C(C1CCC1)N1CCCC1c1nc(C2CCOCC2)no1 (centres undefined)	-11%
CCOc1cc(-c2nnc(SCC(=O)NCc3ccc(C)cc3)nc2-c2ccc(OC)c(OCC)c2)ccc1OC	13%
COc1cccc(N2C(=O)NC(=NC3CCCCC3)C23CCCN(C(=O)c2ccccc2OC)C3)c1 (centres undefined)	-18%
Cc1noc(-c2ccc(C(C)(C)C)cc2)c1C(=O)NCc1ccc(Cl)cc1	i
O=C1Cc2c(-c3cccc4ccccc34)n[nH]c2CN1Cc1ccccn1	-4%[44.1 µM]
C[C@]1(CO)[C@H]2Cc3sc(NC(=O)C4CCCCC4)nc3[C@@H](CC(=O)O)[C@]2(C)CC[C@H]1O	-21%
O=C(c1ccsc1)N1CCC2(CC1)CN(C1CCC1)CC2CO (centres undefined)	i
CCCN(CC1CCOC1)C(=O)Nc1c(F)cccc1F (centres undefined)	4%
COCCNC(=O)c1cc(-c2ccccc2F)cc2c1OCCN2Cc1cccnc1	-8%[44.1 µM]
Fc1ccc(-c2ccc3ncc(Nc4ccccn4)n3n2)cc1	5.6µM*
CC(=O)N1CCCC(Cc2ncc(C)n2C(C)C)C1 (centres undefined)	-25%
CC(C)(C)C(=O)Nc1nc2c(s1)C[C@@H]1[C@](C)(CO)[C@H](O)CC[C@@]1(C)[C@@H]2CC(=O)NCc1ccco1	i
COc1ccc2cc(CN3CCC(OC)CC3)c(-c3cccc(C)c3)nc2c1	10µM*
COc1cc2c(cc1OC)C(CNC(=O)CC(C)C)N(C(=O)Nc1cccc(F)c1)CC2 (centres undefined)	i
